Laboratory results taken from PubChem BioAssay (Tox21).
Values joined by “and” are separate entries in the source; they are usually repeats but may differ in a detail not shown here. Identical values can stand only once. Results filed as inconclusive are left out. More than one record can exist for a structure, and the calls need not agree. Active and inactive are the calls of the source. Unless noted, the call rests on the fitted dose curve; in most records, active means well fitted curve in the direction sought with a large enough effect in the repeat runs; inconclusive means weak or mixed curves; inactive means no such curve, though single readings can be large; an effect the other way counts as inactive or inconclusive.

Tests used:
[1] = qHTS assay to identify small molecule antagonists of the glucocorticoid receptor (GR) signaling pathway - cell viability counter screen (AID 720693); further: nearly all actives have a fitted effect of over 55% in size
[2] = qHTS assay for identifying genotoxic compounds that show differential cytotoxicity against isogenic chicken DT40 cell lines with known DNA damage response pathways - wild type cell line (AID 743012); further: nearly all actives have a fitted effect of over 60% in size; further: potency means the concentration at half of the fitted maximal effect
Outline: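 CellTiter-Glo luminescence readout of viability in wild type DT40 cells after 40 h compound exposure at 37 C/5% CO2; 300 cells/well; reagent incubated 30 min at room temperature before reading.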

[3] = qHTS assay for identifying genotoxic compounds that show differential cytotoxicity against isogenic chicken DT40 cell lines with known DNA damage response pathways - Rev3 mutant cell line (AID 743014); further: nearly all actives have a fitted effect of over 55% in size; further: potency means the concentration at half of the fitted maximal effect
[4] = qHTS assay for identifying genotoxic compounds that show differential cytotoxicity against isogenic chicken DT40 cell lines with known DNA damage response pathways - Rad54/Ku70 mutant cell line (AID 743015); further: nearly all actives have a fitted effect of over 60% in size; further: potency means the concentration at half of the fitted maximal effect
[5] = qHTS assay to identify small molecule antagonists of the androgen receptor (AR) signaling pathway - cell viability counter screen (AID 743033; further: nearly all actives have a fitted effect of over 45% in size)
[6] = molecular target: Androgen receptor (Homo sapiens) (UniProt P10275); assay: qHTS assay to identify small molecule antagonists of the androgen receptor (AR) signaling pathway (AID 743035; active means well fitted inhibition curve with a large enough effect in the signal ratio in the repeat runs, not every such curve was filed as active; the % refers to the signal ratio)
Outline: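 AR-bla HEK293 reporter cells; 4 h settle at 37C/5% CO2; compound + R1881 agonist, 16 h at 37C; LiveBLAzer B/G FRET substrate 2 h RT; fluorescence intensity read. qHTS format.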

[7] = molecular target: Androgen receptor (Homo sapiens) (UniProt P10275); assay: qHTS assay to identify small molecule agonists of the androgen receptor (AR) signaling pathway (AID 743036; active means well fitted activation curve with a large enough effect in the signal ratio in the repeat runs, with a control signal flat, not every such curve was filed as active; the % refers to the signal ratio)
Outline: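 Beta-lactamase under UAS control, stably integrated in HEK293 GripTite cells, reports receptor activation. After 16 h compound treatment, cells received FRET substrate for 2 h at room temperature before fluorescence reading.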

[8] = molecular target: Androgen receptor (Homo sapiens) (UniProt P10275); assay: qHTS assay to identify small molecule agonists of the androgen receptor (AR) signaling pathway using the MDA cell line (AID 743040; further: nearly all actives have a fitted effect of over 20% in size)
Outline: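 Luciferase agonist assay: 16 h compound exposure at 37C without CO2 in MDA-kb2 AR-luc cells, whose MMTV promoter responds to both AR and GR. Luminescence measured after 30 min room-temperature incubation with ONE-Glo.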

[9] = qHTS assay to identify small molecule antagonists of the androgen receptor (AR) signaling pathway using the MDA cell line - cell viability counter screen (AID 743041; further: nearly all actives have a fitted effect of over 45% in size)
Outline: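 Viability read by CellTiter-Fluor fluorescence in the same wells as the antagonist screen, added after 15.5 h of a 16 h, 37C exposure. Human breast carcinoma MDA-kb2 AR-luc cells, compounds co-dosed with agonist R1881.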

[10] = molecular target: Androgen receptor (Homo sapiens) (UniProt P10275); assay: qHTS assay to identify small molecule antagonists of the androgen receptor (AR) signaling pathway using the MDA cell line (AID 743042; further: nearly all actives have a fitted effect of over 55% in size)
Outline: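 Antagonist mode: compounds plus R1881 agonist added to MDA-kb2 AR-luc cells, incubated 16 h at 37C. Luciferase reporter luminescence quantified, with multiplexed CellTiter-Fluor readout for cell viability.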

Measured: Potency

Chain of Androgen receptor (Homo sapiens) (P10275 whole entry, looked up): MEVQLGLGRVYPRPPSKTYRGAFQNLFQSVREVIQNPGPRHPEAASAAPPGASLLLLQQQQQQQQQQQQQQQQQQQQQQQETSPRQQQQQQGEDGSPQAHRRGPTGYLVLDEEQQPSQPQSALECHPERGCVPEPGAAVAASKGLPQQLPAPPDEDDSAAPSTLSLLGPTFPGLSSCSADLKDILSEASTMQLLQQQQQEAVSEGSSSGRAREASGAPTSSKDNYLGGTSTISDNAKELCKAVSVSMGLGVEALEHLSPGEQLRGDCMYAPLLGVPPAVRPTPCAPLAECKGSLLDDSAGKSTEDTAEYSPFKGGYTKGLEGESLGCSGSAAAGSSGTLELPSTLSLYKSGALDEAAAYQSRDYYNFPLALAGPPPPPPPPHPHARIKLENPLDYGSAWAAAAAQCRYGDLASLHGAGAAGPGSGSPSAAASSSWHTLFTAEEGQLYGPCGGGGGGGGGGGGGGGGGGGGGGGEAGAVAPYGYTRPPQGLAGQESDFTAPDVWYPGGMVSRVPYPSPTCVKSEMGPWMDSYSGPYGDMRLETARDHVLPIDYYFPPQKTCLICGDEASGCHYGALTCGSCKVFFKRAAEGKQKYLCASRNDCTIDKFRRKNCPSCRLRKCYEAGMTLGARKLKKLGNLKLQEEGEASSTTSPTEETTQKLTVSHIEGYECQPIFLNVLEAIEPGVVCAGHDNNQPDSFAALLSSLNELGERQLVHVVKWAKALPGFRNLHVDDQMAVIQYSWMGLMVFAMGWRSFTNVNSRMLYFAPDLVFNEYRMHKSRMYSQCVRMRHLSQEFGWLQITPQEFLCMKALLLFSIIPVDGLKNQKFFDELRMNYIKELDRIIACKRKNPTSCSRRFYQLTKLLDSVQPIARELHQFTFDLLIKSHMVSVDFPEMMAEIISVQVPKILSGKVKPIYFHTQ

COCCl
inactive and 13.8 µM (active): [3]
inactive: all other assays above

CC(C)(C)OOC(C)(C)C
inactive: [1] | [2] | [3] | [4] | [5] | [9]

Cc1cc(Cl)ccc1O
inactive: [1] | [2] | [3] | [4] | [5] | [9]

O=c1ccc(=O)[nH][nH]1
inactive: all assays above

Nc1ccc(Br)cc1
inactive: [1] | [2] | [3] | [4] | [5] | [9]

C=CCO
inactive: [1] | [2] | [3] | [4] | [5] | [9]

O=C1CCCN1
inactive: [1] | [2] | [3] | [4] | [5] | [9]

CC(Oc1ccc(Cl)cc1Cl)C(=O)O (configuration not stated)
inactive: [1] | [2] | [3] | [4] | [5] | [9]

CC(Br)C(=O)O (configuration not stated)
inactive: [1] | [2] | [3] | [4] | [5] | [9]

O=NN1CCCCCCC1
inactive: [1] | [2] | [3] | [4] | [5] | [9]

Cc1[nH]c(=O)n(C(C)(C)C)c(=O)c1Cl
inactive: all assays above

CCOP(OCC)OCC
inactive: [1] | [2] | [3] | [4] | [5] | [9]

O=c1[nH]c(=O)[nH]c(=O)[nH]1
inactive: all assays above

O=Cc1cccc(Oc2ccccc2)c1
inactive: [1] | [2] | [3] | [4] | [5] | [9]

COC(=O)c1ccccc1N
inactive: [1] | [2] | [3] | [4] | [5] | [9]

CNC(=O)Oc1ccccc1OC(C)C
inactive: [1] | [2] | [3] | [4] | [5] | [9]

OC(O)C(Cl)(Cl)Cl
inactive: [1] | [2] | [3] | [4] | [5] | [9]

O=S(=O)(c1ccc(Cl)cc1)c1cc(Cl)c(Cl)cc1Cl
inactive and 61.1 µM (active): [3]
inactive: [1] | [5] | [9]
inactive and 54.5 µM (active): [4]
inactive and 48.6 µM (active): [2]

CCNc1nc(NC(C)C)nc(SC)n1
inactive and 61.1 µM (active): [2]
active: [3] 61.1 µM | [4] 61.1 µM
not listed: [6]
inactive: all other assays above

CCCCCOC(=O)c1ccccc1C(=O)OCCCCC
inactive and 61.1 µM (active): [2]
inactive: [1] | [3] | [4] | [5] | [9]

O=[N+]([O-])c1ccccc1
inactive: [1] | [2] | [3] | [4] | [5] | [9]

CC(C)OC(=O)Nc1ccccc1
inactive: [1] | [2] | [3] | [4] | [5] | [9]

C1CC2OC2CC1C1CO1 (configuration not stated)
inactive: [1] | [2] | [3] | [4] | [5] | [9]

NCC(O)c1ccc(O)cc1 (configuration not stated)
inactive: [1] | [2] | [3] | [4] | [5] | [9]

Nc1ccc(Cc2ccc(N)cc2)cc1
inactive: [1] | [2] | [4] | [5] | [9]
inactive and 48.6 µM (active): [3]

CCCN(CCC)c1c([N+](=O)[O-])cc(C(F)(F)F)cc1[N+](=O)[O-]
inactive: all assays above

CCC[N+](=O)[O-]
inactive: [1] | [2] | [3] | [4] | [5] | [9]

COC(=O)c1ccccc1C(=O)OC
inactive: [1] | [2] | [3] | [4] | [5] | [9]

C=C(C)CCl
inactive: all assays above

C#CCN(C)[C@H](C)Cc1ccccc1
inactive: [1] | [2] | [3] | [4] | [5] | [9]

CC(C)OC(=O)Nc1cccc(Cl)c1
inactive: [1] | [2] | [3] | [4] | [5] | [9]

CC(C)C#N
inactive: [1] | [2] | [3] | [4] | [5] | [9]

BrCCBr
inactive: [1] | [2] | [4] | [5] | [9]
18.8 µM (active) and inactive: [3]

O=c1n(Cl)c(=O)n(Cl)c(=O)n1Cl
inactive: [1] | [2] | [3] | [4] | [5] | [9]

O=S(=O)(c1ccc(O)cc1)c1ccc(O)cc1
inactive: [1] | [2] | [3] | [4] | [5] | [9]
